Shown are actives, neighbours in structure and some others; about 9.2% of the full set was active somewhere.
SMN2 splice up – qHTS Assay for Enhancers of SMN2 Splice Variant Expression. HEK293 SMN2-luciferase splicing reporter, luminescence, 30-36 h. Potency, µM (top dose mostly 46.1 µM), without a hit: at the highest dose activity change, positive = activation, actives largely listed as activators. actives 2.8% (n = 210,000). AID 1458, 2008; further: % of control where 0% means no effect; nearly all actives have a fitted effect of over 55% in size
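HEK293 cells carry an SMN2 […]–luciferase reporter in which exon 7 inclusion puts luciferase in frame. Cells were plated 10-12 h before compound addition, then incubated 30-36 h at 37C. ONE-Glo luminescence was read; sodium butyrate at 4.5 mM final served as control.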
NPC1 prom act – qHTS Assay for NPC1 Promoter Activators; Huh7 NPC1 promoter luciferase reporter, 24 h; Potency, µM (series often up to 9.22 µM), inactives show at the top dose activation, usual class: activators; actives 2.4% (n = 320,000); further: % of control where 0% means no effect; nearly all actives have a fitted effect of over 60% in size
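Readout is luciferase luminescence, reflecting NPC1 promoter activation in stably transfected Huh7 cells after 24 h compound exposure at 37 °C in reduced-serum medium with 10% FBS.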
FLuc counter – qHTS profiling assay for firefly luciferase inhibitor/activator using purifed enzyme and Km concentrations of substrates (counterscreen for miR-21 project); Potency, µM (top dose mostly 57.5 µM), for inactives: at the top dose activity change, negative = inhibition, usual class: inhibitors; purified FLuc, Km substrates, luminescence inhibition; actives 6.9% (n = 360,000);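 further: plate controls were vehicle for no effect and reference inhibitor for full effect; nearly all actives have a fitted effect of over 55% in size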
Target sequence (P08659 whole entry, looked up): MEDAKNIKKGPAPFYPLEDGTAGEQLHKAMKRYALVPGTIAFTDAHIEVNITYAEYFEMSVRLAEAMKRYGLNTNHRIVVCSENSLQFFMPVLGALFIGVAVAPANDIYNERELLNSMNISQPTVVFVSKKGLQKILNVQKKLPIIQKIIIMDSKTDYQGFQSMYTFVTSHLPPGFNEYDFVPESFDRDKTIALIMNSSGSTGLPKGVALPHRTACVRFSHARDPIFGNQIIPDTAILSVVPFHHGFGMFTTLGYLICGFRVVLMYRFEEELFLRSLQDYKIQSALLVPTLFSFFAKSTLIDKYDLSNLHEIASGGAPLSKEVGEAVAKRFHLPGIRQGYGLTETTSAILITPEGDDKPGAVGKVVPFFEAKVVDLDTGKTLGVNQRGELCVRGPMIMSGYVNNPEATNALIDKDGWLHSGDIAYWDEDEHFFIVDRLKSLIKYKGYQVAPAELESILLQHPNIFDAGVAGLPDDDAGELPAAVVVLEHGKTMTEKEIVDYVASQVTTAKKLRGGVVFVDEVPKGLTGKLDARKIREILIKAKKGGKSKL
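Biochemical qHTS of compounds, final roughly 60 µM downward over six points, against 10 nM purified firefly luciferase using Km concentrations of substrates (10 uM D-luciferin, 10 uM ATP) in Tris acetate pH 7.5 buffer; luminescence output.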
ELG1 repair inh – qHTS screen for small molecules that inhibit ELG1-dependent DNA repair in human embryonic kidney (HEK293T) cells expressing luciferase-tagged ELG1; HEK293T ELG1-luciferase reporter, luminescence, 16 h; DNA damage induced by 5-fluorouridine; Potency, µM (doses to about 46.1 µM), without a hit: top-dose activity change, negative = inhibition, actives largely listed as inhibitors; actives 2.3% (n = 330,000); AID 504467, 2011; further: on the % scale 0 is the no-effect control and ±100 the full control effect; nearly all actives have a fitted effect of over 55% in size
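Cells (2,000 per well) received 5-fluorouridine plus test compound or DMSO and were incubated 16 hr at 37 °C, 5% CO2. Luciferase activity was read by luminescence 30 min after ONE-Glo addition; signal suppression marked inhibition of damage-induced ELG1 function.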
ELG1 genotoxic – qHTS screen for small molecules that induce genotoxicity in human embryonic kidney (HEK293T) cells expressing luciferase-tagged ELG1; actives 1.3% (n = 330,000); HEK293T ELG1-luciferase reporter, luminescence, 16 h; Potency, µM (top dose mostly 46 µM), for inactives: top-dose activity change, positive = activation, hits mostly activators; AID 504466, 2011; further: % of control where 0% means no effect; nearly all actives have a fitted effect of over 60% in size
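HEK293T cells expressing luciferase-tagged ELG1 were exposed to compound or DMSO vehicle for 16 hr at 37 °C and 5% CO2. Luciferase activity was then measured with ONE-Glo after 30 min at room temperature.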
Rab9 promoter act – qHTS Assay for Rab9 Promoter Activators. actives 2.8% (n = 320,000). Huh7 Rab9 promoter-luciferase reporter, luminescence, 24 h. Potency, µM (series often up to 9.22 µM), without a hit: at the highest dose activation, negative = inhibition, actives largely listed as activators; further: % of control where 0% means no effect; nearly all actives have a fitted effect of over 60% in size
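Steps: seed 1500 Huh7 Rab9-luc cells per well, rest 2 h at 37 °C; add compound in DMSO; incubate 24 h; add luciferase reagent, 10 min ambient; read luminescence.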
The depositor's hits bear a star; ? = inconclusive; . = no result given; [ ] = remark or other dose. The call rests on the fitted dose curve; in most records, active means well fitted curve in the direction sought with a large enough effect; inconclusive means small, poorly fitted or top-dose-only effect, or another doubt; inactive means no such curve, though single readings can be large; an effect the other way counts as inactive or inconclusive. Potency means the concentration at half of the fitted maximal effect.

SMILES	SMN2 splice up	NPC1 prom act	FLuc counter	ELG1 repair inh	ELG1 genotoxic	Rab9 promoter act
N#Cc1c(NC(=O)CSc2nnc(-c3ccccc3)o2)sc2c1CCCC2	?	-2%	3%	11%	2%	1%
O=C(Nc1cccc(Br)c1)c1ccc2c(c1)SC1=NS(=O)(=O)CCN12	.	8%	1%	?	-1%	-2%
CC(NC(=O)COC(=O)CCC(=O)c1ccc(F)cc1)c1ccccc1 (stereo unspecified)	.	.	.	26%	2%	.
CCN(C(=O)COC(=O)/C=C/c1c(C)nn(Cc2ccc(C)cc2)c1C)C1CCS(=O)(=O)C1 (stereo unspecified)	-35%	1%	5%	-15%	-3%	-10%
O=C(CCCN1C(=O)/C(=C/c2ccccc2Cl)SC1=S)NCCCN1CCOCC1	.	-13%	17µM*	-18%	-18%	-11%
C=C1C[C@@]23CC[C@H]4[C@@](C)(CCC[C@@]4(C)C(=O)OC4OC(CO)C(O)C(O)C4O)[C@@H]2CC[C@]1(OC1OC(CO)C(O)C(O)C1OC1OC(CO)C(O)C(O)C1O)C3 (stereo partly specified)	.	-5%[46.1 µM]	.	.	.	-8%[46.1 µM]
COc1ccc(C(c2sc3ncnn3c2O)N2CCN(c3ccccc3F)CC2)cc1OC (stereo unspecified)	-26%	0%	7.6µM*	?	?	1%
CCCCn1cc(S(=O)(=O)c2ccc(C)cc2)c(=O)c2cc(F)c(N3CCCCC3)cc21	.	.	-7%	.	.	.
Cc1ccccc1Nc1c(-c2ccncc2)nc2ccc(Cl)cn12	10µM*	-7%	-4%	-7%	-9%	12%
Cc1ccnc(NC(=O)CCCNC(=O)c2ccc(Cl)cc2)c1	.	?	17µM*	?	?	?
CCC(NC(=O)COC(=O)C1CC2CCCC(C1)C2=O)c1ccc(Br)cc1 (stereo unspecified)	.	-4%	3%	1%	3%	1%
CC(C)n1c(-c2cccnc2)nc2cnccc21	-8%	1%	3%	13µM*	-9%	-2%
Cc1ccc(Cl)cc1-c1ccc(C=Nc2ccc(N3CCOCC3)cc2)o1	-62%	-1%	-20%	?	0%	3%
CC1=CC(C)=Nc2ccccc2N1	-6%	-1%	17µM*	?	16µM*	-1%
CCOC(=O)c1ccc(NC(=O)C2CCCO2)cc1 (stereo unspecified)	43%	?	?	?	27%	6.3µM*
Cc1ccc(F)cc1N=Cc1c(O)c2ccccc2oc1=O	.	-5%	?	4%	3%	2%
Cc1nn(-c2ccccc2)c(C)c1Cc1ccc(O)cc1	.	?	24µM*	?	3%	?
CCCN(CCC)c1ncnc2c1cnn2-c1ccc(OC)cc1	?	0.71µM*	2.4µM*	?	1.2µM*	0.45µM*
COc1ccc2nc(NC(=O)CSCc3c(C)noc3C)sc2c1	.	1%	?	?	?	13%
CCOc1ccc2nc(NC(=O)CSc3ccc(Cl)cc3)sc2c1	8%	2%	?	3%	25%	2%
C/C(=N\Nc1nc(N2CCOCC2)nc(N2CCOCC2)n1)c1cccs1	-3%	0%	2%	-3%	-2%	-8%
NS(=O)(=O)c1ccc(NC(=O)/C=C/c2ccc3c(c2)OCO3)cc1	-11%	5%	-9%	?	10%	-1%
CC1=C(C(=O)Nc2cc(C(=O)N3CCN(c4cccc(C)c4C)CC3)ccc2C)SCCO1	.	-7%	2%	18µM*	-17%	-2%
COc1ccccc1CNC(=O)c1ccc2c(c1)N(Cc1c(F)cccc1Cl)C(=O)CS2	-22%	.	-9%	.	.	.

Compound activity as filed in PubChem.
